40 compounds from PubChem BioAssay (NCI) can be followed below.

The structures appear in SMILES notation. Compounds without any hit were thinned out: in the full panel of roughly 79,000, 15% have a hit. Active and inactive are the calls of the source. No stated cut-off is given here; in the data, active means growth inhibition above about 70%; inactive means the rest.

A short description of one test: NCI Yeast Anticancer Drug Screen. Data for the sgs1 mgt1 strain (AID 161).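 Further: 0% = growth of cultures given vehicle only.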 To be noted: S. cerevisiae sgs1 mgt1 strain, at 50.0 µM, active compounds read high. The method in brief: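 Test agents were incubated with a DNA-repair-mutant yeast strain. Growth was then read and compared against vehicle-treated controls.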
In the case of `C(=C\c1ccc(OCc2ccccc2)cc1)/c1ccc(OCc2ccccc2)cc1`, the growth inhibition was -13.6% (inactive).
As to `C=CCNC(=O)N(CCC)CCCCC(NC(C)=O)C(=O)NCc1ccccc1` (stereo not given), the growth inhibition was -8.4% (inactive).
On the same count and under the same terms, then `CC1(C)OC(=O)C(=Cc2cccc3ccc4ccccc4c23)C(=O)O1`, with 8.9% (inactive); and `CC1(C)C2CCC3CC(CCC#N)CCC3C21C#N` (stereo not given), with -8.8% (inactive); and `Cc1ccc(S(=O)(=O)OCC(c2ccccc2)C(F)(F)F)cc1` (stereo not given), with 12.4% (inactive).
As to `CC(NC(=O)C(C)(C)C)c1ccc2c(c1)OCCO2` (stereo not given), the growth inhibition is 6.6% (inactive).
The same measure, in the same setting: then `CCCCC1CCC2CCCCC2C1` (stereo not given), with -8.05% (inactive); and `CCOC(=O)NC(=O)CC#N`, with 13.4% (inactive); and `Fc1ccc(N2C(c3ccccc3)=N[C@@H](N3CCOCC3)[C@@H]2N2CCOCC2)cc1`, with 4.2% (inactive).
With `C(=C/c1ccccc1)/CN1CCCCC1`, the growth inhibition was 36% (inactive).
On the same count and under the same terms, then `O=C(O)C1C(CCl)=C1CCl`, with 2.35% (inactive); and `CC(OC(C(O)C=O)C(O)C(O)CO)C(=O)N[C@@H](C)C(=O)O` (stereo not given in full), with -0.75% (inactive); and `CC1(C)C2C/C(=N/O)C(=O)C1C2` (stereo not given), with 8.8% (inactive).
In the case of `C/C(O)=C(\C=N\C(=S)N=Nc1c(O)[nH]c2ccccc12)C(=O)Nc1ccccc1C`, the growth inhibition was 43.4% (inactive).
On to `CC(CN(C)C)/C(=N\Nc1ccccc1)c1ccccc1` (stereo not given), for which the growth inhibition is 29.2% (inactive).
Take `COc1ccc(/C=N/CCl)cc1`: the growth inhibition was 7.05% (inactive).
The same measure, in the same setting: the same measure for `CCC(=O)N(C)c1ccccc1`: 0.75% (inactive); for `CNC(=O)n1cnc2ccccc21`: 37% (inactive).
Same read-out and setting: the same measure for `CCCCCCCCCCCCCCCCc1c(C(=O)OC)nc(NN)[nH]c1=O`: -26.5% (inactive); for `C/C(=N/N=C(N)N)c1cnn(C(=N)N)c1C`: 18.2% (inactive).
With `CC1CCc2c(O)ccc(O)c21` (stereo not given), the growth inhibition is 2.5% (inactive).
Same read-out and setting: then `CC12CCC(=O)C=C1CCC1C2CCC2(C)C1CCC2(O)C(=O)Cn1c(=O)[nH]cc(F)c1=O` (stereo not given), with 5.75% (inactive).
On the same count and under the same terms, then `CCOC(=O)C(C)(C)/C=C\C(Cl)=C(Cl)Cl`, with 8.75% (inactive); and `O=C1c2ccccc2C(=O)N1Cl`, with -37.1% (inactive); and `COC(=O)C(CO)NC(=O)C(CC(C)C)NC(=O)C(CC(C)C)NC(=O)OCc1ccccc1` (stereo not given), with 16.6% (inactive).
Still for that read-out and setting: then `NC(=O)NC(N)=O`, with -9.95% (inactive); and `O=C(C[N+]1(c2ccccc2)CCOCC1)c1ccccc1`, with -13.8% (inactive).
On to `CC1OC(CC(=O)O)CC2=C1C(=O)c1c(O)cccc1C2=O` (stereo not given), for which the growth inhibition is 17.2% (inactive).
On the same count and under the same terms, then `CCNc1ncc2nc(CC(=O)OC)c(=O)n(CC)c2n1`, with 4.75% (inactive).
Still for that read-out and setting: the same measure for `N#C/C(=C1/Sc2c(nc[nH]c2=O)N1c1ccccc1)c1nc2ccccc2[nH]1`: -51.9% (inactive).
Consider `O=C(CSc1cc(Cl)c(Cl)cc1Cl)Nc1cccc(Cl)c1`, for which the growth inhibition is 6.3% (inactive).
Consider `O=C(/C=C/c1ccc(Cl)cc1)c1cccs1`, for which the growth inhibition is 36.6% (inactive).
Same read-out and setting: the same measure for `COC(=O)C1=C(C)N(NC(N)=O)C(C)(O)C12CCOC2=O` (stereo not given): 2.15% (inactive); for `CN(C)CCCNC(=O)N/N=C/c1ccc(O)cc1`: 7% (inactive); for `O=C1C(=C(c2ccccc2)N2CCCCC2)C(=O)c2ccccc21`: 15.1% (inactive).
Take `Cc1nnc2cc(C(=O)O)c3ccccc3n2c1=O`: the growth inhibition is -13.4% (inactive).
Take `COc1cc(OC)c(OC)cc1/C=N/N=C(\N)NO`: the growth inhibition was -1.95% (inactive).
In the case of `CC(=O)c1c(C)[nH]c(-c2ccccc2)c1NS(=O)(=O)c1ccc(N)cc1`, the growth inhibition was 25.4% (inactive).
On the same count and under the same terms, then `O=C(CCN1CCCCC1)Nc1ccc2sc3ccccc3c(=O)c2n1`, with -0.6% (inactive); and `CCCC(SCCO)C(CC)CSCCO` (stereo not given), with 2.65% (inactive).

The nature of the next test: NCI Yeast Anticancer Drug Screen. Data for the cln2 rad14 strain (AID 165).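 Further: 0% = growth equal to vehicle treated cultures.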 To be noted: S. cerevisiae cln2 rad14 strain, at 50.0 µM, active compounds read high. The method in brief: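 Each compound was tested on cln2 rad14 yeast. Inhibition of growth was calculated against vehicle-exposed controls.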
On to `C(=C\c1ccc(OCc2ccccc2)cc1)/c1ccc(OCc2ccccc2)cc1`, for which the growth inhibition is -7.6% (inactive).
In the case of `C=CCNC(=O)N(CCC)CCCCC(NC(C)=O)C(=O)NCc1ccccc1` (stereo not given), the growth inhibition is 18.6% (inactive).
On the same count and under the same terms, the same measure for `CC1(C)OC(=O)C(=Cc2cccc3ccc4ccccc4c23)C(=O)O1`: -17.1% (inactive); for `CC1(C)C2CCC3CC(CCC#N)CCC3C21C#N` (stereo not given): -34.5% (inactive); for `Cc1ccc(S(=O)(=O)OCC(c2ccccc2)C(F)(F)F)cc1` (stereo not given): -23.7% (inactive).
Still for that read-out and setting: then `CC(NC(=O)C(C)(C)C)c1ccc2c(c1)OCCO2` (stereo not given), with -3.7% (inactive); and `CCCCC1CCC2CCCCC2C1` (stereo not given), with -18.1% (inactive); and `CCOC(=O)NC(=O)CC#N`, with 5.05% (inactive).
The same measure, in the same setting: then `Fc1ccc(N2C(c3ccccc3)=N[C@@H](N3CCOCC3)[C@@H]2N2CCOCC2)cc1`, with -19.9% (inactive); and `C(=C/c1ccccc1)/CN1CCCCC1`, with 11.4% (inactive); and `O=C(O)C1C(CCl)=C1CCl`, with -11.3% (inactive).
As to `CC(OC(C(O)C=O)C(O)C(O)CO)C(=O)N[C@@H](C)C(=O)O` (stereo not given in full), the growth inhibition is -2.45% (inactive).
Regarding `CC1(C)C2C/C(=N/O)C(=O)C1C2` (stereo not given), the growth inhibition is 14.6% (inactive).
On to `C/C(O)=C(\C=N\C(=S)N=Nc1c(O)[nH]c2ccccc12)C(=O)Nc1ccccc1C`, for which the growth inhibition is 32.5% (inactive).
Still for that read-out and setting: the same measure for `CC(CN(C)C)/C(=N\Nc1ccccc1)c1ccccc1` (stereo not given): 1.1% (inactive).
The same measure, in the same setting: then `COc1ccc(/C=N/CCl)cc1`, with -49.3% (inactive); and `CCC(=O)N(C)c1ccccc1`, with 12.2% (inactive).
Still for that read-out and setting: then `CNC(=O)n1cnc2ccccc21`, with 13.1% (inactive).
Regarding `CCCCCCCCCCCCCCCCc1c(C(=O)OC)nc(NN)[nH]c1=O`, the growth inhibition is -2.85% (inactive).
Consider `C/C(=N/N=C(N)N)c1cnn(C(=N)N)c1C`, for which the growth inhibition was 19.4% (inactive).
`CC1CCc2c(O)ccc(O)c21` (stereo not given): the growth inhibition was -15.2% (inactive).
Take `CC12CCC(=O)C=C1CCC1C2CCC2(C)C1CCC2(O)C(=O)Cn1c(=O)[nH]cc(F)c1=O` (stereo not given): the growth inhibition is 10.8% (inactive).
Regarding `CCOC(=O)C(C)(C)/C=C\C(Cl)=C(Cl)Cl`, the growth inhibition was 4.25% (inactive).
Same read-out and setting: the same measure for `O=C1c2ccccc2C(=O)N1Cl`: -0.05% (inactive).
Same read-out and setting: the same measure for `COC(=O)C(CO)NC(=O)C(CC(C)C)NC(=O)C(CC(C)C)NC(=O)OCc1ccccc1` (stereo not given): 11.6% (inactive).
Regarding `NC(=O)NC(N)=O`, the growth inhibition is -34.1% (inactive).
Still for that read-out and setting: the same measure for `O=C(C[N+]1(c2ccccc2)CCOCC1)c1ccccc1`: 4.7% (inactive); for `CC1OC(CC(=O)O)CC2=C1C(=O)c1c(O)cccc1C2=O` (stereo not given): 0.6% (inactive); for `CCNc1ncc2nc(CC(=O)OC)c(=O)n(CC)c2n1`: -75.6% (inactive).
Consider `N#C/C(=C1/Sc2c(nc[nH]c2=O)N1c1ccccc1)c1nc2ccccc2[nH]1`, for which the growth inhibition is -8.1% (inactive).
On the same count and under the same terms, then `O=C(CSc1cc(Cl)c(Cl)cc1Cl)Nc1cccc(Cl)c1`, with -12.6% (inactive); and `O=C(/C=C/c1ccc(Cl)cc1)c1cccs1`, with 1.25% (inactive); and `COC(=O)C1=C(C)N(NC(N)=O)C(C)(O)C12CCOC2=O` (stereo not given), with -56.8% (inactive).
Still for that read-out and setting: then `CN(C)CCCNC(=O)N/N=C/c1ccc(O)cc1`, with 17.8% (inactive).
In the case of `O=C1C(=C(c2ccccc2)N2CCCCC2)C(=O)c2ccccc21`, the growth inhibition was -7.75% (inactive).
Turning to `Cc1nnc2cc(C(=O)O)c3ccccc3n2c1=O`, the growth inhibition is -30.6% (inactive).
Still for that read-out and setting: then `COc1cc(OC)c(OC)cc1/C=N/N=C(\N)NO`, with 3.05% (inactive); and `CC(=O)c1c(C)[nH]c(-c2ccccc2)c1NS(=O)(=O)c1ccc(N)cc1`, with -13% (inactive); and `O=C(CCN1CCCCC1)Nc1ccc2sc3ccccc3c(=O)c2n1`, with 9.1% (inactive).
On to `CCCC(SCCO)C(CC)CSCCO` (stereo not given), for which the growth inhibition is -14.5% (inactive).
